Rows were chosen to be rich in hits. Some 2.8% of all compounds tested hit in one or more screens of this group.
Pol beta inh: qHTS Assay for Inhibitors of DNA Polymerase Beta; hit rate 1.3% among 340,000; P06746; Potency, µM (doses to about 114 µM), hits mostly inhibitors; Pol beta primer extension/strand displacement, fluorescence kinetic
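Homogeneous kinetic assay of primer extension and strand displacement by 10 nM Pol beta, preincubated 15 min at room temperature with compound before 50 nM substrate (final) was added. Read at 0 and 10 min; four-parameter Hill fit.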
POLI inh: qHTS for Inhibitors of Polymerase Iota; Potency, µM (series often up to 115 µM), most hits filed as inhibitors; DNA polymerase iota (Homo sapiens), Q9UNA4; AID 588590, 2011; Pol iota fluorescent replication assay, 10 min; hit rate 1% among 390,000
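Fluorescent replication assay read twice, at 0 min and 10 min after adding 50 nM (final) substrate. Enzyme (10 nM) and compounds were first incubated 15 min at room temperature; enzyme-free buffer wells were negative controls.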
PI4K2A block: qHTS for small molecular inhibitors of PI4K2A | Phosphatidylinositol 4-kinase type 2-alpha (Homo sapiens), Q9BTU6 | purified PI4K2A, ADP-Glo luminescence, 1 h; hits give low values | activity change, negative = inhibition, % at 76.9 µM | hit rate 0.13% among 420,000 | AID 1346378, 2018; in the data active means activity change below about -50%; inconclusive means mostly about -30% to -49%
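Compounds are screened against recombinant PI4K2A using PI as substrate and ATP, the latter dispensed at 300 microM. Reactions run one hour at ambient temperature before ADP-Glo detection; full inhibition defined by wells lacking enzyme.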
PI5P4Ka inh: qHTS for Inhibitors of phosphatidylinositol 5-phosphate 4-kinase (PI5P4K) | Phosphatidylinositol 5-phosphate 4-kinase type-2 alpha (Homo sapiens), P48426 | hit rate 1.2% among 330,000 | max response, % | PI5P4Kalpha enzyme, ADP-Glo luminescence, 60 min; hits give low values; active means max response of -50% or lower; inconclusive means between -30% and -50%; inactive means -30% or higher; further: value at the top dose of about 77 µM
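Luminescence from ADP-Glo served as readout of PI5P4Kalpha activity in a qHTS format. Reaction: enzyme, substrate, compound, ATP at 5 microM final, 60 min at RT.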
POLK inh: qHTS for Inhibitors of Polymerase Kappa. purified Pol kappa, fluorescent DNA synthesis assay, 10 min. Potency, µM (highest dose often 107 µM), actives largely listed as inhibitors. hit rate 0.53% among 400,000. AID 588579, 2011
Target sequence (Q9UBT6 whole entry, looked up): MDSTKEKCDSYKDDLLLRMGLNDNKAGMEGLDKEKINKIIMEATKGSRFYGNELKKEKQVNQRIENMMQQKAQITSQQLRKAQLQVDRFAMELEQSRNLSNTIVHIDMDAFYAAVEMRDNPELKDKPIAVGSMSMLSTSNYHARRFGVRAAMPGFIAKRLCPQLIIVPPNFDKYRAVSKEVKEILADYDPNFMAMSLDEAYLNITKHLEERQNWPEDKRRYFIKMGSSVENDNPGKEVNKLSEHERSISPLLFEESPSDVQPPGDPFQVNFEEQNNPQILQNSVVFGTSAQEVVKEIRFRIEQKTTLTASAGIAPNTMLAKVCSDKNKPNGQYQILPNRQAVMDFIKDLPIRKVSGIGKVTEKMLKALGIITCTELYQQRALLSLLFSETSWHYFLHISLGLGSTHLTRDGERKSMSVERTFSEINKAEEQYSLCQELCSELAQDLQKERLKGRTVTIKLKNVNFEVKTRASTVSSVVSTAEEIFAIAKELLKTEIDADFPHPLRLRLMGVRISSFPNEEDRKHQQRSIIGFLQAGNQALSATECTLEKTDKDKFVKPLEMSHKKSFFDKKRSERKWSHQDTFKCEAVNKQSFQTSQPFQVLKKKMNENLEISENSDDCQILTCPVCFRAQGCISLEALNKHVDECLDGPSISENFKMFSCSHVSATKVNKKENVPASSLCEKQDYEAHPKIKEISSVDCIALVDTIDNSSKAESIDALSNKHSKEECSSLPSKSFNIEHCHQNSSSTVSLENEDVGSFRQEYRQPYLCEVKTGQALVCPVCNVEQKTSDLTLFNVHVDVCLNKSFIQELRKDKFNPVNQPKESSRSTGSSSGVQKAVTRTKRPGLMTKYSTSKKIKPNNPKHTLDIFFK
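Fluorescent qHTS in 1536-well format: enzyme (10 nM) and compound sat 15 min at room temperature before 50 nM substrate (final) was added. Signal taken at 0 and 10 min; no-enzyme buffer wells were negative controls.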
POLH inh: qHTS for Inhibitors of Polymerase Eta | recombinant Pol eta, fluorescent DNA replication assay | hit rate 1.2% among 390,000 | DNA polymerase eta (Homo sapiens), Q9Y253 | Potency, µM (series often up to 114 µM), actives largely listed as inhibitors
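Pol eta at 10 nM preincubated with compounds 15 min at room temperature; reaction started with fluorescent substrate (50 nM final) and read kinetically at 0 and 10 min.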
Large screens that a line does not name were inactive; ! = a repeat was not active. Unless noted, the call rests on the fitted dose curve; in most records, active means well fitted inhibition curve with a large enough effect; inconclusive means small, poorly fitted or top-dose-only effect, or another doubt; inactive means no such curve, though single readings can be large or run the other way.

Cc1sc2ncn(/N=C/c3cn(-c4ccccc4)nc3-c3ccccc3)c(=O)c2c1C	none (no result: Pol beta inh, PI4K2A block, PI5P4Ka inh, POLH inh)
Oc1ccc(NCc2cccc(OCc3ccc(F)cc3)c2)cc1	POLI inh 22µM, PI4K2A block inconclusive
CCOc1cc(/C=C2\SC(=S)N(NS(=O)(=O)c3ccccc3)C2=O)ccc1O	POLI inh inconclusive, PI5P4Ka inh -67
Cc1cccc(C)c1NC(=O)Cn1cc(C(=O)c2ccco2)c2ccccc21	Pol beta inh 50µM, POLI inh 79µM, POLH inh inconclusive (no result: PI5P4Ka inh)
Cc1cccc(C(=O)Nc2nc3ncccn3c2-c2ccc(F)cc2)c1	none (no result: Pol beta inh, POLI inh, PI5P4Ka inh, POLK inh, POLH inh)
COc1cc(C(=O)n2nc(-c3ccco3)nc2NCc2ccc(Cl)cc2)cc(OC)c1OC	none (no result: PI5P4Ka inh)
C=CCN(C(=O)[C@@H](CCCC)[C@@H](O)c1ccc(C(C)=O)cc1)c1ccccc1	none (no result: Pol beta inh, POLI inh, PI5P4Ka inh, POLK inh, POLH inh)
O=C(/C=C/c1cccs1)NC(=S)Nc1ccc(C(=O)O)cc1	PI5P4Ka inh -72
COc1cccc(C2CC(=O)N3CN(C4CCCCC4)CSC3=C2C#N)c1 (stereo not drawn)	POLI inh inconclusive (no result: PI5P4Ka inh)
COc1cccc(/C=C2/NC(=O)N(CC(=O)Nc3ccc(C)cc3)C2=O)c1OCc1cccc(C(=O)O)c1	Pol beta inh 50µM, POLI inh inconclusive, POLK inh 79µM, POLH inh inconclusive
CCOC(=O)COc1ccc(Br)cc1/C=C\c1[nH]c(=O)[nH]c(=O)c1[N+](=O)[O-]	Pol beta inh inconclusive, POLI inh 89µM, PI5P4Ka inh -74, POLH inh 13µM
O=C(O)c1ccc2c(c1)S(=O)(=O)c1ccccc1C2=O	PI5P4Ka inh -74
Cc1ccc(NC(=O)CSCC(=O)Nc2cc(S(=O)(=O)N3CCOCC3)ccc2OC(C)C)cc1	none (no result: Pol beta inh)
O=C1CCCC(O)=C1N=Nc1c(Cl)cc(C(F)(F)F)cc1Cl	Pol beta inh inconclusive, POLI inh 79µM, PI5P4Ka inh inconclusive, POLK inh inconclusive
Cc1ccc(C(=O)Oc2ccc(C(O)CNC(C)(C)C)cc2OC(=O)c2ccc(C)cc2)cc1 (stereo not drawn)	none (no result: Pol beta inh, POLI inh, PI5P4Ka inh, POLK inh, POLH inh)
CCOc1cc2c3c(c1)C(C)=CC(C)(C)N3C(=O)C2=O	none
COc1ccc(CC(=O)OCC(=O)NCc2ccco2)cc1OC	none (no result: Pol beta inh)
O=C(NCc1ccco1)C1Cc2ccccc2CN1C(=O)c1ccco1 (stereo not drawn)	Pol beta inh 22µM, POLI inh 32µM, PI5P4Ka inh inconclusive, POLK inh inconclusive, POLH inh 32µM
COc1cccc(C(c2c(C)[nH]n(-c3ccccc3)c2=O)c2c(C)[nH]n(-c3ccccc3)c2=O)c1O	POLI inh 1µM, PI4K2A block -51
O=C(O)c1cccc(CN2C(=O)c3ccccc3C2=O)c1	none
N#Cc1c(N)nc2c3c(sc(=N)c2c1N)NC(=O)CC3c1ccccc1 (stereo not drawn)	PI5P4Ka inh -87, POLH inh inconclusive
Cc1ccc2cccc(OCC(=O)c3cc(C)n(Cc4ccco4)c3C)c2n1	Pol beta inh 11.2µM (no result: POLI inh, PI4K2A block, PI5P4Ka inh, POLK inh, POLH inh)
O=C(CCC(=O)N/N=C/c1ccco1)N/N=C/c1ccco1	none
O=C(Nc1ccc(F)cc1)C(=O)C1C(=O)Nc2ccccc21 (stereo not drawn)	POLI inh 89µM
CCOc1ccc(NC(=O)N(C)CCc2c(C)nn(C)c2C)cc1	none (no result: PI5P4Ka inh)
CCOc1cc(/C=C\c2nc(O)c([N+](=O)[O-])c(=O)[nH]2)ccc1OC(C)C	none
O=c1c2cc(C(F)(F)F)ccc2sn1-c1ccccc1	PI5P4Ka inh -102.2 (no result: Pol beta inh, POLI inh, POLK inh)
Cc1ccc(N2CCN(S(=O)(=O)c3nnc(NC(=O)c4cccc(F)c4)s3)CC2)cc1	none (no result: PI5P4Ka inh)
